Targets include BATF;CEBPA (Homo sapiens;Homo sapiens, UniProt Q16520;P49715 17-90;273-345, |); FOSL1;CEBPA (Homo sapiens;Homo sapiens, UniProt P15407;P49715 96-169;273-345, |); FOSL1;JUN (Homo sapiens;Homo sapiens, UniProt P15407;P05412 96-169;243-316, |); FOS;ATF3 (Homo sapiens;Homo sapiens, UniProt P01100;P18847 128-201;77-150, |); FOS;ATF4 (Homo sapiens;Homo sapiens, UniProt P01100;P18848 128-201;269-346, |); FOS;DBP (Homo sapiens;Homo sapiens, UniProt P01100;Q10586 128-201;246-324, |); ATF5;CEBPA (Homo sapiens;Homo sapiens, UniProt Q9Y2D1;P49715 199-275;273-345, |); ATF5;JUN (Homo sapiens;Homo sapiens, UniProt Q9Y2D1;P05412 199-275;243-316, |); DDIT3;CEBPG (Homo sapiens;Homo sapiens, UniProt P35638;P53567 88-169;52-130, |); MAFB;ATF4 (Homo sapiens;Homo sapiens, UniProt Q9Y5Q3;P18848 212-305;269-346, |); BATF2;JUN (Homo sapiens;Homo sapiens, UniProt Q8N1L9;P05412 8-85;243-316, |); FOS;BATF3 (Homo sapiens;Homo sapiens, UniProt P01100;Q9NR55 128-201;26-99, |); FOS;ATF2 (Homo sapiens;Homo sapiens, UniProt P01100;P15336 128-201;343-417, |).

Assay in all cases: SELEX-seq (CSI, HT-SELEX, round 3); SELEX-seq: 1x PBS (10 mM phosphate, 137 mM NaCl, 2.7 mM KCl) pH 7.6, 2.5 mM DTT, 50 ng/ul poly dI-dC, 0.1% BSA, 50 nM biotinylated bZIP (1:3 with partner for heterodimers), 100 nM library, room temperature, 1 h, 3 rounds; high values mean tight binding
Common to all, as to conditions: protein: recombinant;recombinant; copies: 1;1; dsDNA, one strand shown

Another experiment deals with T1, JUNB;DBP (Homo sapiens;Homo sapiens, UniProt P17275;Q10586 259-332;246-324, |).
T1 sequence 1: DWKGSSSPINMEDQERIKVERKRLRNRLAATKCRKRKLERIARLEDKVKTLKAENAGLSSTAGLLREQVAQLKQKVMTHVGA
T1 sequence 2: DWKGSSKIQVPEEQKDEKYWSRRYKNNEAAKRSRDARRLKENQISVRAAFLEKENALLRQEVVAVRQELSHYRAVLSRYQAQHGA

A further experiment deals with T2, FOSL1;ATF3 (Homo sapiens;Homo sapiens, UniProt P15407;P18847 96-169;77-150, |).
T2 sequence 1: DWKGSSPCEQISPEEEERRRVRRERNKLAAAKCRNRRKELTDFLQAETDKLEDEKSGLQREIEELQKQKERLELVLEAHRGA
T2 sequence 2: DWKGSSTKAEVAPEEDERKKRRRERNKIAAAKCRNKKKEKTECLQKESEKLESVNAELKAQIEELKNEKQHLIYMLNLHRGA

For another experiment, the target named is T3, FOSL1;BATF3 (Homo sapiens;Homo sapiens, UniProt P15407;Q9NR55 96-169;26-99, |).
T3 sequence 1: T2 sequence 1
T3 sequence 2: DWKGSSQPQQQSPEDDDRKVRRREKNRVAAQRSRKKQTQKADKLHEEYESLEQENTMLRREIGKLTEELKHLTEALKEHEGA

The next experiment concerns the target T4, ATF5;CEBPG (Homo sapiens;Homo sapiens, UniProt Q9Y2D1;P53567 199-275;52-130, |).
T4 sequence 1: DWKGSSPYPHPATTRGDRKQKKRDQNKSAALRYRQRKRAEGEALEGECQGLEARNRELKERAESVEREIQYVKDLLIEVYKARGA
T4 sequence 2: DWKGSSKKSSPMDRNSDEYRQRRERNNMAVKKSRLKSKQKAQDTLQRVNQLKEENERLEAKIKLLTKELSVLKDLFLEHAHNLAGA

In a further experiment the target is T5, ATF5;BATF3 (Homo sapiens;Homo sapiens, UniProt Q9Y2D1;Q9NR55 199-275;26-99, |).
T5 sequence 1: T4 sequence 1
T5 sequence 2: T3 sequence 2

In a further experiment the target is T6, BATF2;ATF3 (Homo sapiens;Homo sapiens, UniProt Q8N1L9;P18847 8-85;77-150, |).
T6 sequence 1: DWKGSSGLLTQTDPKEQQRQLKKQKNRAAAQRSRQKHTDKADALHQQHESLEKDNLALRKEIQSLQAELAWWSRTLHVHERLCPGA
T6 sequence 2: T2 sequence 2

The target of the next experiment is T7, BATF;ATF3 (Homo sapiens;Homo sapiens, UniProt Q16520;P18847 17-90;77-150, |).
T7 sequence 1: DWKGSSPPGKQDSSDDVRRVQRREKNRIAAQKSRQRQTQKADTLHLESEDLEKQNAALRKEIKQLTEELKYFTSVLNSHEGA
T7 sequence 2: T2 sequence 2

The source of these data is PMC5349851, “Combinatorial bZIP dimers display complex DNA-binding specificity landscapes”.

BATF2;JUN, sequence (P05412 other isoform, or with tags, fused parts or gaps |): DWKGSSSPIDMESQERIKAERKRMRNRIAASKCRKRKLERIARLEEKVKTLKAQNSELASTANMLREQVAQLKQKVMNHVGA
ATF5;JUN, sequence (P05412 other isoform, or with tags, fused parts or gaps |): as above
MAFB;ATF4, sequence (Q9Y5Q3 other isoform, or with tags, fused parts or gaps |, chain 1 of 2): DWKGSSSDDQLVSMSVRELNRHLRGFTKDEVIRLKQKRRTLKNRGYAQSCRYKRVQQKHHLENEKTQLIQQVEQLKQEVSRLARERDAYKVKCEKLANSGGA
MAFB;ATF4, sequence (P18848 other isoform, or with tags, fused parts or gaps |, chain 2 of 2): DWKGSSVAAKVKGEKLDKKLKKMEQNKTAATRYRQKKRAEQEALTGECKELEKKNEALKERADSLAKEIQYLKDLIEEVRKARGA
FOS;ATF2, sequence (P01100 other isoform, or with tags, fused parts or gaps |, chain 1 of 2): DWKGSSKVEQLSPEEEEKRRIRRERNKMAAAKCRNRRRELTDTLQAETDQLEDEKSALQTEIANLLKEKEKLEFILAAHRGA
FOS;ATF2, sequence (P15336 other isoform, or with tags, fused parts or gaps |, chain 2 of 2): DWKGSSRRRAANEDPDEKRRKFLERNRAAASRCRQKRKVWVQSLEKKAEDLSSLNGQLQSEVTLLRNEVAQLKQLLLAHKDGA
FOS;ATF3, sequence (P01100 other isoform, or with tags, fused parts or gaps |, chain 1 of 2, one chain of several): as the sequence (P01100 other isoform, or with tags, fused parts or gaps |, chain 1 of 2) above
FOS;DBP, sequence (P01100 other isoform, or with tags, fused parts or gaps |): as the sequence (P01100 other isoform, or with tags, fused parts or gaps |, chain 1 of 2) above
FOS;BATF3, sequence (P01100 other isoform, or with tags, fused parts or gaps |): as the sequence (P01100 other isoform, or with tags, fused parts or gaps |, chain 1 of 2) above
FOS;ATF4, sequence (P01100 other isoform, or with tags, fused parts or gaps |, chain 1 of 2): as above
FOS;ATF4, sequence (P18848 other isoform, or with tags, fused parts or gaps |, chain 2 of 2): as the sequence (P18848 other isoform, or with tags, fused parts or gaps |, chain 2 of 2) above
BATF;CEBPA, sequence (P49715 other isoform, or with tags, fused parts or gaps |): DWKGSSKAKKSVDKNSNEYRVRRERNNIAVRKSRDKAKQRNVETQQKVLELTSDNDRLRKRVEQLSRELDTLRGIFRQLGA
DDIT3;CEBPG, sequence (P35638 other isoform, or with tags, fused parts or gaps |): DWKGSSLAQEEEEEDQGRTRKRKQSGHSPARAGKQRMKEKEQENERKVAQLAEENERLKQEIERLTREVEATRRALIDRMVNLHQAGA

As to ATGATGCAAT, the binding signal is 0.0471 relative CSI intensity (max = 1) with JUNB;DBP; 0.0115 relative CSI intensity (max = 1) with BATF;CEBPA; 0.00412 relative CSI intensity (max = 1) in the experiment with FOSL1;ATF3; 0.368 relative CSI intensity (max = 1) with FOSL1;CEBPA; 0.00257 relative CSI intensity (max = 1) with FOSL1;JUN; 0.00287 relative CSI intensity (max = 1) in the experiment with FOSL1;BATF3. The binding signal in the experiment with FOS;ATF3 is 0.0114 relative CSI intensity (max = 1); with FOS;ATF4, 0.00384 relative CSI intensity (max = 1); with FOS;DBP, 0.0452 relative CSI intensity (max = 1); with ATF5;CEBPG it was 0.687 relative CSI intensity (max = 1); with ATF5;CEBPA it was 0.756 relative CSI intensity (max = 1); in the experiment with ATF5;JUN, 0.0503 relative CSI intensity (max = 1). Moreover, the binding signal is 0.00117 relative CSI intensity (max = 1) with ATF5;BATF3; 0.574 relative CSI intensity (max = 1) with DDIT3;CEBPG; 0.0202 relative CSI intensity (max = 1) in the experiment with MAFB;ATF4; 0.003 relative CSI intensity (max = 1) with BATF2;ATF3; 0.00706 relative CSI intensity (max = 1) with BATF2;JUN.

ATGACGTCAT: the binding signal with JUNB;DBP was 1 relative CSI intensity (max = 1); with BATF;ATF3, 0.113 relative CSI intensity (max = 1); with BATF;CEBPA, 0.00178 relative CSI intensity (max = 1); in the experiment with FOSL1;ATF3, 0.156 relative CSI intensity (max = 1); with FOSL1;CEBPA, 0.261 relative CSI intensity (max = 1); in the experiment with FOSL1;JUN, 0.478 relative CSI intensity (max = 1). Moreover, the binding signal is 0.282 relative CSI intensity (max = 1) with FOSL1;BATF3; 0.117 relative CSI intensity (max = 1) in the experiment with FOS;ATF3; 1 relative CSI intensity (max = 1) with FOS;ATF4; 1 relative CSI intensity (max = 1) with FOS;BATF3; 1 relative CSI intensity (max = 1) with FOS;ATF2; 0.887 relative CSI intensity (max = 1) with FOS;DBP. Besides, the binding signal with ATF5;CEBPG is 0.529 relative CSI intensity (max = 1); in the experiment with ATF5;CEBPA, 0.516 relative CSI intensity (max = 1); in the experiment with ATF5;JUN it was 0.742 relative CSI intensity (max = 1); with ATF5;BATF3, 0.681 relative CSI intensity (max = 1); with DDIT3;CEBPG it was 1 relative CSI intensity (max = 1); with MAFB;ATF4, 0.336 relative CSI intensity (max = 1). The values for the binding signal in the experiment with BATF2;ATF3 and with BATF2;JUN were 0.0121 relative CSI intensity (max = 1) and 0.299 relative CSI intensity (max = 1), respectively.

With CCTGACGTCA, the binding signal with JUNB;DBP is 0.0067 relative CSI intensity (max = 1); with BATF;ATF3 it was 0.0203 relative CSI intensity (max = 1); with FOSL1;ATF3 it was 0.0517 relative CSI intensity (max = 1); with FOSL1;CEBPA, 0.00677 relative CSI intensity (max = 1); with FOSL1;JUN, 0.00953 relative CSI intensity (max = 1); with FOSL1;BATF3, 0.0211 relative CSI intensity (max = 1). Further, the binding signal with FOS;ATF3 is 0.0295 relative CSI intensity (max = 1); in the experiment with FOS;ATF4, 0.0251 relative CSI intensity (max = 1); with FOS;BATF3, 0.0279 relative CSI intensity (max = 1); with FOS;ATF2 it was 0.00727 relative CSI intensity (max = 1); with FOS;DBP, 0.057 relative CSI intensity (max = 1); with ATF5;CEBPG it was 0.072 relative CSI intensity (max = 1). The binding signal is 0.0673 relative CSI intensity (max = 1) with ATF5;CEBPA; 0.288 relative CSI intensity (max = 1) with ATF5;JUN; 0.0107 relative CSI intensity (max = 1) with ATF5;BATF3; 0.0315 relative CSI intensity (max = 1) with DDIT3;CEBPG; 0.182 relative CSI intensity (max = 1) with MAFB;ATF4; 0.00318 relative CSI intensity (max = 1) with BATF2;ATF3. Moreover, in the experiment with BATF2;JUN, the binding signal was 0.0191 relative CSI intensity (max = 1).

ATGACGGAAT: the binding signal with JUNB;DBP is 0.0141 relative CSI intensity (max = 1); in the experiment with BATF;ATF3 it was 0.019 relative CSI intensity (max = 1); in the experiment with FOSL1;ATF3 it was 0.0493 relative CSI intensity (max = 1); with FOSL1;CEBPA, 0.00381 relative CSI intensity (max = 1); in the experiment with FOSL1;JUN it was 0.00225 relative CSI intensity (max = 1); with FOS;ATF3, 0.0362 relative CSI intensity (max = 1). The binding signal with FOS;ATF4 was 0.00272 relative CSI intensity (max = 1); in the experiment with FOS;DBP it was 0.0179 relative CSI intensity (max = 1); with ATF5;CEBPG it was 0.0428 relative CSI intensity (max = 1); with ATF5;CEBPA, 0.0438 relative CSI intensity (max = 1); in the experiment with DDIT3;CEBPG, 0.0328 relative CSI intensity (max = 1); with MAFB;ATF4, 0.014 relative CSI intensity (max = 1). Besides, the binding signal in the experiment with BATF2;JUN is 0.00635 relative CSI intensity (max = 1).

As to ATGACGTAAT, the binding signal with JUNB;DBP was 0.727 relative CSI intensity (max = 1); with BATF;ATF3, 0.0836 relative CSI intensity (max = 1); with BATF;CEBPA, 0.00231 relative CSI intensity (max = 1); in the experiment with FOSL1;ATF3, 0.0529 relative CSI intensity (max = 1); in the experiment with FOSL1;CEBPA it was 0.208 relative CSI intensity (max = 1); with FOSL1;JUN, 0.0392 relative CSI intensity (max = 1). The binding signal with FOSL1;BATF3 was 0.0576 relative CSI intensity (max = 1); with FOS;ATF3, 0.0389 relative CSI intensity (max = 1); with FOS;ATF4, 0.0605 relative CSI intensity (max = 1); with FOS;BATF3, 0.0787 relative CSI intensity (max = 1); with FOS;ATF2, 0.133 relative CSI intensity (max = 1); with FOS;DBP it was 0.614 relative CSI intensity (max = 1). Further, the binding signal was 0.502 relative CSI intensity (max = 1) with ATF5;CEBPG; 0.488 relative CSI intensity (max = 1) with ATF5;CEBPA; 0.289 relative CSI intensity (max = 1) with ATF5;JUN; 0.0199 relative CSI intensity (max = 1) with ATF5;BATF3; 0.437 relative CSI intensity (max = 1) with DDIT3;CEBPG; 0.108 relative CSI intensity (max = 1) in the experiment with MAFB;ATF4. Besides, the figures for the binding signal with BATF2;ATF3 and in the experiment with BATF2;JUN were 0.00842 relative CSI intensity (max = 1) and 0.116 relative CSI intensity (max = 1), respectively.

In the case of ATGACGCAAT, the binding signal was 0.162 relative CSI intensity (max = 1) with JUNB;DBP; 0.0223 relative CSI intensity (max = 1) with BATF;ATF3; 0.00768 relative CSI intensity (max = 1) with BATF;CEBPA; 0.0466 relative CSI intensity (max = 1) with FOSL1;ATF3; 0.765 relative CSI intensity (max = 1) with FOSL1;CEBPA; 0.0151 relative CSI intensity (max = 1) in the experiment with FOSL1;JUN. For the same sequence, the binding signal with FOS;ATF3 is 0.0598 relative CSI intensity (max = 1); with FOS;ATF4, 0.0149 relative CSI intensity (max = 1); with FOS;BATF3 it was 0.00954 relative CSI intensity (max = 1); with FOS;ATF2, 0.00209 relative CSI intensity (max = 1); in the experiment with FOS;DBP, 0.194 relative CSI intensity (max = 1); with ATF5;CEBPG, 0.902 relative CSI intensity (max = 1). Moreover, the binding signal in the experiment with ATF5;CEBPA is 0.864 relative CSI intensity (max = 1); with ATF5;JUN, 0.0554 relative CSI intensity (max = 1); with ATF5;BATF3, 0.00351 relative CSI intensity (max = 1); with DDIT3;CEBPG, 0.339 relative CSI intensity (max = 1); in the experiment with MAFB;ATF4 it was 0.0526 relative CSI intensity (max = 1); with BATF2;ATF3, 0.00454 relative CSI intensity (max = 1). In addition, the binding signal with BATF2;JUN is 0.0567 relative CSI intensity (max = 1).
